# Assay results: PubChem BioAssay (EPA / NIEHS)
# Where “and” joins values, the source holds several entries; their conditions need not be identical. Equal entries are not always repeated. Inconclusive results are not listed. Some structures have more than one record in an assay (separate samples or runs), and their calls can disagree. Calls of active or inactive are those of the source. Rule for the calls, unless noted: active = hit-call score of the fitted dose curve at least 0.9, where 1 is the maximum; inconclusive = response in the unintended direction; inactive = score below 0.9.
# How the values were obtained:
# [1] = tested on: frog Estrogen Receptor (ER), gene 398734; experiment: ATG_frER1_XSP2: Attagene TRANS-FACTORIAL Multi-Species (XSP2) HepG2 Assay for frog Estrogen Receptor (ER) (AID 2283821);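 note: hits raise reporter mRNA above DMSO baseline so potency means agonist or activator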
# Procedure, shortened: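 Reporter mRNA induction, detected as fluorescence after RT-PCR and capillary electrophoresis, is the endpoint; activity is fitted upward against DMSO. Cells are human liver HepG2 carrying transfected NR-Gal4 chimeras with GAL4-UAS-driven reporters, harvested 24 h post-dosing.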
# [2] = tested on: zebrafish Estrogen Receptor (ER2b), gene 317733; experiment: ATG_zfER2b_XSP2: Attagene TRANS-FACTORIAL Multi-Species (XSP2) HepG2 Assay for zebrafish Estrogen Receptor (ER2b) (AID 2283823);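 note: fitted upward as reporter gain over DMSO so potency reflects activation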
# Procedure, shortened: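 Transfect HepG2 with GAL4-UAS reporter constructs; dose chemicals, 24 h; isolate RNA, RT-PCR, FAM-label, HpaI digest; capillary electrophoresis. Gain-of-signal vs DMSO.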
# [3] = target: Estrogen receptor (Homo sapiens) (UniProt P03372); experiment: ATG_hERa_XSP2: Attagene TRANS-FACTORIAL Multi-Species (XSP2) HepG2 Assay for human Estrogen Receptor (ERa) (AID 2283827)
# Procedure, shortened: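 Trans-activation of exogenous human ERa-Gal4 chimera read in HepG2 as reporter transcript after 24 h exposure; medium included 3 nM 6-alpha-fluorotestosterone and 1.5 nM norgestrel. Quantified by RT-PCR with capillary electrophoresis, positive-direction fitting against DMSO.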
# [4] = tested on: frog Estrogen Receptor (ER2), gene 100174814; experiment: ATG_frER2_XSP2: Attagene TRANS-FACTORIAL Multi-Species (XSP2) HepG2 Assay for frog Estrogen Receptor (ER2) (AID 2283828)
# Procedure, shortened: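 Cells were transfected with reporter constructs under GAL4-UAS control, dosed with chemicals for 24 h, then lysed for RNA; the frog ER2-driven reporter mRNA was quantified by capillary electrophoresis of labeled PCR fragments, with activity fitted upward from DMSO.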
# [5] = target: Peroxisome proliferator-activated receptor gamma (Homo sapiens) (UniProt P37231); experiment: ATG_hPPARg_XSP2: Attagene TRANS-FACTORIAL Multi-Species (XSP2) HepG2 Assay for human Peroxisome Proliferator-activated Receptor gamma (PPARg) (AID 2283829);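 note: actives raise reporter mRNA above DMSO so AC50 reflects PPARg activation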
# Procedure, shortened: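 Transient MRTU transfection, HepG2; TRANS format (exogenous NR-Gal4 chimeras). 24 h chemical exposure with 3 nM 6-alpha-fluorotestosterone and 1.5 nM norgestrel present. Readout: reporter mRNA via RT-PCR/CE fluorescence, up-direction vs DMSO.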
# [6] = target: mouse Peroxisome Proliferator-activated Receptor gamma (PPARg), Pparg (gene 19016) (UniProt P37238); experiment: ATG_mPPARg_XSP2: Attagene TRANS-FACTORIAL Multi-Species (XSP2) HepG2 Assay for mouse Peroxisome Proliferator-activated Receptor gamma (PPARg) (AID 2283830);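 note: hits are gains in reporter mRNA above DMSO so AC50 marks activation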
# Procedure, shortened: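 Multiplexed TRANS reporter readout: after 24 h chemical exposure of transfected HepG2 cells (with 3 nM 6-alpha-fluorotestosterone, 1.5 nM norgestrel present), RNA reverse-transcribed, amplified, 6-FAM-labelled and resolved by capillary electrophoresis; mouse PPARg-Gal4 induction scored against DMSO.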
# [7] = target: Nuclear receptor subfamily 1 group I member 2 (Mus musculus) (UniProt O54915); experiment: ATG_mPXR_XSP2: Attagene TRANS-FACTORIAL Multi-Species (XSP1) HepG2 Assay for mouse Pregnane X Receptor (PXR) (AID 2283831)
# Procedure, shortened: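 Transient HepG2 transfection, multiplexed GAL4-UAS reporters, NR-GAL4 chimeras. 24 h compound exposure. Readout: reporter mRNA, RT-PCR, fluorescent capillary electrophoresis; positive direction vs DMSO baseline.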
# [8] = tested on: zebrafish Peroxisome Proliferator-activated Receptor gamma (PPARg), gene 557037; experiment: ATG_zfPPARg_XSP2: Attagene TRANS-FACTORIAL Multi-Species (XSP2) HepG2 Assay for zebrafish Peroxisome Proliferator-activated Receptor gamma (PPARg) (AID 2283833);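 note: reporter mRNA from a zebrafish PPARg GAL4 chimera measured by RT-PCR and capillary electrophoresis; actives increase reporter signal over DMSO so AC50 reflects activation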
# Procedure, shortened: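 Transfect HepG2 with multiplexed GAL4-UAS reporter constructs; dose chemical 24 h; isolate RNA, reverse-transcribe, PCR-amplify, label and digest reporter products; resolve by capillary electrophoresis. Activity taken as increase over DMSO.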
# [9] = tested on: turtle Thyroid Hormone Receptor, alpha (TRa), gene 101949057; experiment: ATG_trTRa_XSP2: Attagene TRANS-FACTORIAL Multi-Species (XSP1) HepG2 Assay for turtle Thyroid Hormone Receptor, alpha (TRa) (AID 2283834);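 note: hits raise reporter mRNA over the DMSO baseline so AC50 marks activators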
# Procedure, shortened: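 Readout: reporter mRNA induction, fluorescence after RT-PCR, HpaI digestion and capillary electrophoresis. Transiently transfected HepG2, exogenous NR-Gal4 chimera driving GAL4-UAS reporter, 24 h compound exposure. Activity fitted upward relative to DMSO baseline.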
# [10] = ATG_M_61_XSP2: Attagene TRANS-FACTORIAL Multi-Species (XSP2) HepG2 Assay for M61 Transcription Factor (Internal Marker) (AID 2283835; active = hit-call score of the fitted dose curve at least 0.9, where 1 is the maximum; inactive = score below 0.9;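 note: reporter mRNA of an internal background marker read by RT-PCR and capillary electrophoresis; active means a rise in signal above the DMSO baseline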)
# Procedure, shortened: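 Transient MRTU transfection of human HepG2; 24 h chemical dosing with 3 nM 6-alpha-fluorotestosterone + 1.5 nM norgestrel added for AR stimulation. RNA isolated, RT, PCR, FAM-labelled, HpaI cut, CE read. Positive direction vs DMSO.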
# [11] = target: zebrafish Thyroid Hormone Receptor beta (TRb), thrb (gene 30607) (UniProt Q9PVE4); experiment: ATG_zfTRb_XSP2: Attagene TRANS-FACTORIAL Multi-Species (XSP1) HepG2 Assay for zebrafish Thyroid Hormone Receptor beta (TRb) (AID 2283836);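 for AC50: potency for induction of reporter signal above DMSO so agonist direction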
# Procedure, shortened: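 Reporter transcripts were measured by RT-PCR with fluorescent primer extension and capillary electrophoresis, 24 h after chemical dosing of transiently transfected HepG2 cells. Activity was scored as upward signal versus DMSO baseline.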
# [12] = ATG_XTT_Cytotoxicity_XSP2: Cytotoxicity Assessment in the Attagene TRANS-FACTORIAL Multi-Species (XSP2) HepG2 Assay (AID 2283837)
# Procedure, shortened: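 XTT-based cell number read-out in human HepG2 liver cells carrying transfected reporter units, measured 24 h after chemical dosing. Activity is signal loss versus DMSO baseline.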
# [13] = target: human Thyroid hormone Receptor alpha (TRa), THRA (gene 7067) (UniProt P10827); experiment: ATG_hTRa_XSP2: Attagene TRANS-FACTORIAL Multi-Species (XSP2) HepG2 Assay for human Thyroid hormone Receptor alpha (TRa) (AID 2283838)
# Procedure, shortened: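 Gain-of-signal in reporter mRNA, relative to DMSO, after 24 h dosing of transfected HepG2; quantitation by RT-PCR fragment analysis on capillary electrophoresis.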
# [14] = target: human Thyroid hormone Receptor beta (TRb), THRB (gene 7068) (UniProt P10828); experiment: ATG_hTRb_XSP2: Attagene TRANS-FACTORIAL Multi-Species (XSP2) HepG2 Assay for human Thyroid hormone Receptor beta (TRb) (AID 2283840);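 note: actives raise reporter mRNA so potency reflects agonist-like gain of signal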
# Procedure, shortened: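 Read-out: reporter mRNA induction (RT-PCR, 6-FAM labeling, capillary electrophoresis), gain-of-signal relative to DMSO baseline. Transiently transfected HepG2 TRANS multiplex (NR-Gal4 chimeras, GAL4-UAS reporters), 24 h chemical exposure; medium contained 3 nM 6-alpha-fluorotestosterone plus 1.5 nM norgestrel.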
# [15] = tested on: Sodium/Iodide Symporter (NIS), SLC5A5 (gene 6528); experiment: CPHEA_Stoker_NIS_Inhibition_RAIU: CPHEA's Radioactive Iodide Uptake (RAIU) Assay for Sodium/Iodide Symporter (NIS) Inhibition, Stoker and Laws Labs (AID 2283841)
# Procedure, shortened: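 Iodide uptake read as CPM of intracellular 125I (final 329 pM) after 2 h room-temperature exposure in HEPES-buffered HBSS, pH 7.4. Human NIS-expressing HEK293T cells; six concentrations 0.001–100 uM, 0.5% DMSO, normalised to DMSO wells.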
# [16] = tested on: chicken Androgen Receptor (AR), gene 422165; experiment: ATG_chAR_XSP2: Attagene TRANS-FACTORIAL Multi-Species (XSP2) HepG2 Assay for chicken Androgen Receptor (AR) (AID 2283819);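 note: hits raise reporter mRNA above DMSO so potency is for activation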
# Procedure, shortened: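 Readout is reporter mRNA induction via RT-PCR/capillary electrophoresis after 24 h chemical exposure, positive direction relative to DMSO. Transiently transfected HepG2 express chimeric chicken AR–GAL4; AR stimulated by 3 nM 6-alpha-fluorotestosterone and 1.5 nM norgestrel.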
# [17] = tested on: frog Androgen Receptor (AR), gene 399456; experiment: ATG_frAR_XSP2: Attagene TRANS-FACTORIAL Multi-Species (XSP2) HepG2 Assay for frog Androgen Receptor (AR) (AID 2283824);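 note: reporter mRNA from GAL4-UAS units driven by Xenopus AR-Gal4 chimera; actives raise reporter signal above DMSO so AC50 reflects agonist-like induction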
# Procedure, shortened: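 Reporter transcript induction, read by RT-PCR with fluorescent capillary electrophoresis, in human liver HepG2 cells carrying an exogenous Xenopus AR-Gal4 fusion and GAL4-driven reporters; chemical exposure 24 hours, activity scored upward against DMSO controls.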
# [18] = target: zebrafish Thyroid Hormone Receptor alpha (TRa), thraa (gene 30670) (UniProt Q98867); experiment: ATG_zfTRa_XSP2: Attagene TRANS-FACTORIAL Multi-Species (XSP1) HepG2 Assay for zebrafish Thyroid Hormone Receptor alpha (TRa) (AID 2283832);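 note: actives raise zebrafish TRa-Gal4 reporter transcript above DMSO baseline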
# Procedure, shortened: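 Readout is reporter mRNA induction, quantified by RT-PCR and capillary electrophoresis with fluorescent labelling, after 24 h compound exposure of transiently transfected HepG2 cells carrying NR-Gal4 chimera reporters. Activity fitted upward relative to DMSO.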
# Sequence of mouse Peroxisome Proliferator-activated Receptor gamma (PPARg), Pparg (gene 19016) (P37238 whole entry, looked up, the tested form may be a part): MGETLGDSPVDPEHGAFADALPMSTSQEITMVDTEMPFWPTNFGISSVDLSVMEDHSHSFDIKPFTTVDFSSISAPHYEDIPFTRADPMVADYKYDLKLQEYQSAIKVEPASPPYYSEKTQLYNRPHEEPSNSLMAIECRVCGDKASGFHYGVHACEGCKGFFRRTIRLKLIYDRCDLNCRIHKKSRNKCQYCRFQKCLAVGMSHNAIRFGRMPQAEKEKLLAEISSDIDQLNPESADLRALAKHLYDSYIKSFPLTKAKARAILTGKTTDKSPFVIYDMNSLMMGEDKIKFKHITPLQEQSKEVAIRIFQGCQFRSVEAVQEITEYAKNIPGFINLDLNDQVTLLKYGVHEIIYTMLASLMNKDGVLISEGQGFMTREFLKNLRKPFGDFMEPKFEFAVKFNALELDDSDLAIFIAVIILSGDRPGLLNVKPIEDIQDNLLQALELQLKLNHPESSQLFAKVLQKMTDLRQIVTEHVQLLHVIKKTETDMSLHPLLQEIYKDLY
# Sequence of Estrogen receptor (Homo sapiens) (P03372 whole entry, looked up, the tested form may be a part): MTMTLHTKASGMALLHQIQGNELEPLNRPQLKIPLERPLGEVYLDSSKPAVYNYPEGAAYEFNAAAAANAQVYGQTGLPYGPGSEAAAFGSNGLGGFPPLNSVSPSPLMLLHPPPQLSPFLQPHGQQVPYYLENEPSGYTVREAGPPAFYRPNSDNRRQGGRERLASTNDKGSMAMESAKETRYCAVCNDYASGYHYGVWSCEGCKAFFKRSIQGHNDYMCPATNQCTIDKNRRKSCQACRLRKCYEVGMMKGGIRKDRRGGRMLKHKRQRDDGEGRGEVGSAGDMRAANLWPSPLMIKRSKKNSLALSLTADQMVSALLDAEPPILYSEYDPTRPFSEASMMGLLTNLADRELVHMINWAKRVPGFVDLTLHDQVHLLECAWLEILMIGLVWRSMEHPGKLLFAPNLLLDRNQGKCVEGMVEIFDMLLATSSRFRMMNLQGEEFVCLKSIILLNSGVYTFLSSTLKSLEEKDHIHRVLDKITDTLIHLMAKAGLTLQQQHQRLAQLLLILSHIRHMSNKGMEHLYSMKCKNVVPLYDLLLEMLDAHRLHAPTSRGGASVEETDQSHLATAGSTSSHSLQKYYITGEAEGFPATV
# Sequence of human Thyroid hormone Receptor beta (TRb), THRB (gene 7068) (P10828 whole entry, looked up, the tested form may be a part): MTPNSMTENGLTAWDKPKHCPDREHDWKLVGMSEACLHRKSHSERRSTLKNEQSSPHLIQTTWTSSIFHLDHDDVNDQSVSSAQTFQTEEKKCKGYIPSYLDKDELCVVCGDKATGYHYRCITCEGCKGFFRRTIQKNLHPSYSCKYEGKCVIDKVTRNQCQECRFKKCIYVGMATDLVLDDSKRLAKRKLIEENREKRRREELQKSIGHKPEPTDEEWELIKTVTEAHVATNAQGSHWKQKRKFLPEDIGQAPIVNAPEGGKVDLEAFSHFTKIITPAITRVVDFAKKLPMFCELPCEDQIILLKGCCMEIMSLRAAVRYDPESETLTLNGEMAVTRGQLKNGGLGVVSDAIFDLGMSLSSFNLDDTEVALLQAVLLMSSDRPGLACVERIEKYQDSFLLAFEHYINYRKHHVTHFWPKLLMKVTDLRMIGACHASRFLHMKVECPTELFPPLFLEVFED
# Sequence of Nuclear receptor subfamily 1 group I member 2 (Mus musculus) (O54915 whole entry, looked up, the tested form may be a part): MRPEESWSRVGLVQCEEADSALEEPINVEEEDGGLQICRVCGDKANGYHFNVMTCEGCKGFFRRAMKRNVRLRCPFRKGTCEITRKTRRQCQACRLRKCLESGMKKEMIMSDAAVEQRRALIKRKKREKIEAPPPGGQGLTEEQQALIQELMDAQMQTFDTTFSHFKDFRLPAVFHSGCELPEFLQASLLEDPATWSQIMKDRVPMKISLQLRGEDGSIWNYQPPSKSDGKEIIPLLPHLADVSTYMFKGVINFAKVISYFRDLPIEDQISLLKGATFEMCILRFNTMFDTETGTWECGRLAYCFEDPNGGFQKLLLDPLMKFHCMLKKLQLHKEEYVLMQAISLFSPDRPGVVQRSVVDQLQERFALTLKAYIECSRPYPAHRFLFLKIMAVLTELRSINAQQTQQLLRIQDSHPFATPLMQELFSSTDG
# Sequence of human Thyroid hormone Receptor alpha (TRa), THRA (gene 7067) (P10827 whole entry, looked up, the tested form may be a part): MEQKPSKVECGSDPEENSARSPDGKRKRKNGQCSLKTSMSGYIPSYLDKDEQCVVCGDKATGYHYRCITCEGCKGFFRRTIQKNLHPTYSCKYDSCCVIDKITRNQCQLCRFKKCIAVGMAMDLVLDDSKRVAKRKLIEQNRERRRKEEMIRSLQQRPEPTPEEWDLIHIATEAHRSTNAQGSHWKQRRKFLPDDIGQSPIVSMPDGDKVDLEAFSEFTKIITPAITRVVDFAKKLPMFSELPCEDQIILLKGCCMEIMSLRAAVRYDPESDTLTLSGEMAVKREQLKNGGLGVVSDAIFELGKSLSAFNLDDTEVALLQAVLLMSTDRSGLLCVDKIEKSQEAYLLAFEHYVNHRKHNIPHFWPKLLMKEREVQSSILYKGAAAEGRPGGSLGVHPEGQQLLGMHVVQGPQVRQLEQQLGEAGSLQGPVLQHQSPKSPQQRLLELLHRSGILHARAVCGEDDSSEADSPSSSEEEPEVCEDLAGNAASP
# Sequence of Peroxisome proliferator-activated receptor gamma (Homo sapiens) (P37231 whole entry, looked up, the tested form may be a part): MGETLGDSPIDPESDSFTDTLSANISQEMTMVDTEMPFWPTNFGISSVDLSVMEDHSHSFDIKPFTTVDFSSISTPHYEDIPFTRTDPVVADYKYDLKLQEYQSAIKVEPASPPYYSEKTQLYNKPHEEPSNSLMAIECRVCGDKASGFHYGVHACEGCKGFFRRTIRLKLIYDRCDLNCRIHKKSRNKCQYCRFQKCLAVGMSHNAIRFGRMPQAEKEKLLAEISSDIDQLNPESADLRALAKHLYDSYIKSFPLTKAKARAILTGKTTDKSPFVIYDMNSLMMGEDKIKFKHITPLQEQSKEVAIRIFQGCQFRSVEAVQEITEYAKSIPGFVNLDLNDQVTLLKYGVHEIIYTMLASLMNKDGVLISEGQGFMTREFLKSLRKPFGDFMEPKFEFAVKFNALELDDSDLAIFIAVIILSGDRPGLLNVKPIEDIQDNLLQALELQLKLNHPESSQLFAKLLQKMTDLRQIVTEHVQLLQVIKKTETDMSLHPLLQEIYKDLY
# Sequence of zebrafish Thyroid Hormone Receptor alpha (TRa), thraa (gene 30670) (Q98867 whole entry, looked up, the tested form may be a part): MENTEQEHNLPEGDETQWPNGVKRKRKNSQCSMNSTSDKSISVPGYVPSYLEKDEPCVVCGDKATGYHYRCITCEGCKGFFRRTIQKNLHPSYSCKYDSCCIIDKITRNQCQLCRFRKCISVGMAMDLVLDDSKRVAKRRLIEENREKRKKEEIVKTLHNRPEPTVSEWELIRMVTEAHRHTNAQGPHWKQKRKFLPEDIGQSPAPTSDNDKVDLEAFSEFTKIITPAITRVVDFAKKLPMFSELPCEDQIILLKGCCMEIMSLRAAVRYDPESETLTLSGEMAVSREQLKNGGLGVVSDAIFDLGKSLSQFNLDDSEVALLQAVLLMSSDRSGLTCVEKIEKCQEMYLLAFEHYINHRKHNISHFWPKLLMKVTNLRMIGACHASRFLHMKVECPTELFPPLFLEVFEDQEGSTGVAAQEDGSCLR
# Sequence of zebrafish Thyroid Hormone Receptor beta (TRb), thrb (gene 30607) (Q9PVE4 whole entry, looked up): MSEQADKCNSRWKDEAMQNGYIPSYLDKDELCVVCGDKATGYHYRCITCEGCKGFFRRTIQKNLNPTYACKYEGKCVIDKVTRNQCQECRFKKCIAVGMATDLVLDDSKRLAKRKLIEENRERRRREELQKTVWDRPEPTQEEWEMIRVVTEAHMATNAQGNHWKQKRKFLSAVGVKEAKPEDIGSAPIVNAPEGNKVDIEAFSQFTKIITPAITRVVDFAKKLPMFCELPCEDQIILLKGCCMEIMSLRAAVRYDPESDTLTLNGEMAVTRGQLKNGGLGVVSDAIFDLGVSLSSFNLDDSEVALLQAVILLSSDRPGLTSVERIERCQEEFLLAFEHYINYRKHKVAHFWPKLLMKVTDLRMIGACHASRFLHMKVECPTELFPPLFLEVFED
structure (smiles),measurement,setting,value
c1ccc2c(c1)ccc1ccccc12,outcome,[1],inactive
same,AC50,[2],80.9 µM (active)
same,outcome,[2],inactive
same,AC50,[3],21.3 µM (active)
same,outcome,[3],inactive
same,AC50,[4],57.3 µM (active)
same,outcome,[4],inactive
same,outcome,[5],inactive
same,outcome,[6],inactive
same,outcome,[7],inactive
same,outcome,[8],inactive
same,outcome,[9],inactive
same,outcome,[10],inactive
same,outcome,[11],inactive
same,outcome,[12],inactive
same,outcome,[13],inactive
same,outcome,[14],inactive
O=C1OC2(c3ccccc31)c1cc(Br)c(O)c(Br)c1Oc1c2cc(Br)c(O)c1Br,AC50,[15],14.1 µM (active)
CC[C@H](c1ccc(O)cc1)[C@@H](CC)c1ccc(O)cc1,AC50,[1],0.183 nM (active)
same,AC50,[2],0.000146 µM (active)
same,AC50,[3],6.34e-05 µM (active)
same,AC50,[4],0.000289 µM (active)
same,outcome,[9],inactive
same,outcome,[10],inactive
same,outcome,[11],inactive
same,outcome,[14],inactive
same,AC50,[15],50 µM (active)
O=C(OCCOCCOC(=O)c1ccccc1)c1ccccc1,outcome,[15],inactive
Cc1cc(CCN2CCN(c3nsc4ccccc34)CC2)cc2c1NC(=O)CC2(C)C,outcome,[15],inactive
CC1=C(/C=C/C(C)=C/C=C/C(C)=C/C(=O)O)C(C)(C)CCC1,outcome,[15],inactive
O=C(O)Cc1cc(I)c(Oc2cc(I)c(O)c(I)c2)c(I)c1,outcome,[16],inactive
same,outcome,[1],inactive
same,outcome,[2],inactive
same,outcome,[17],inactive
same,AC50,[5],524 nM (active) and 681 nM (active)
same,AC50,[6],560 nM (active)
same,outcome,[6],inactive
same,outcome,[7],inactive
same,AC50,[18],123 nM (active) and 54.3 nM (active)
same,outcome,[8],inactive
same,AC50,[9],91.9 nM (active) and 48.7 nM (active)
same,outcome,[10],inactive
same,AC50,[11],45.5 nM (active) and 14.4 nM (active)
same,AC50,[13],75.3 nM (active) and 30.2 nM (active)
same,AC50,[14],38.4 nM (active) and 12.3 nM (active)
same,outcome,[15],inactive
CCCOC(=O)c1ccc(O)cc1,AC50,[16],32 µM (active)
same,AC50,[1],27.7 µM (active) and 407 nM (active)
same,AC50,[2],65.8 µM (active) and 8.51 µM (active)
same,outcome,[17],inactive
same,AC50,[3],23.5 µM (active) and 2.61 µM (active)
same,AC50,[4],38.2 µM (active) and 1.53 µM (active)
same,AC50,[5],66.4 µM (active) and 100 µM (active)
same,AC50,[6],100 µM (active) and 87.6 µM (active)
same,outcome,[7],inactive
same,outcome,[18],inactive
same,outcome,[8],inactive
same,outcome,[9],inactive
same,outcome,[10],inactive
same,outcome,[11],inactive
same,outcome,[12],inactive
same,outcome,[13],inactive
same,AC50,[14],100 µM (active)
same,outcome,[14],inactive
CCC(=C(c1ccc(O)cc1)c1ccc(OCCN(C)C)cc1)c1ccccc1,outcome,[2],inactive
same,outcome,[4],inactive
same,AC50,[5],11.3 µM (active) and 12.9 µM (active)
same,AC50,[6],10.7 µM (active) and 7.1 µM (active)
same,AC50,[7],4.97 µM (active) and 6.16 µM (active)
same,AC50,[18],11.6 µM (active)
same,outcome,[18],inactive
same,outcome,[8],inactive
same,outcome,[9],inactive
same,outcome,[10],inactive
same,outcome,[11],inactive
same,AC50,[12],32.1 µM (active)
same,outcome,[14],inactive
same,outcome,[15],inactive
